Screening results (PubChem BioAssay)
HPGD block: inhibitors of human 15-hydroxyprostaglandin dehydrogenase (HPGD); P15428; purified HPGD, NADH fluorescence kinetic, PGE2 substrate; Potency, µM, for inactives: at the highest dose activity change, negative = inhibition, actives largely listed as inhibitors; hit rate 4.3% among 150,000
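NADH formation kinetics: reaction with 30 uM PGE2 and 1 mM NAD+ (final), 20 nM enzyme, Tris-HCl pH 8 with Tween 20, after 15 min compound preincubation at room temperature. Fluorescence change, last versus first of five reads.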
Tau fluor counter: counter-screen for tau fibril formation inhibitors; hit rate 0.93% among 280,000; Potency, µM (titrated, usually from 57.7 µM), without a hit: at the top dose activity change, negative = decrease; tau K18 P301L Alexa594 fluorescence, heparin fibrillization; active means well fitted curve in the direction sought with a large enough effect; inconclusive means small, poorly fitted or top-dose-only effect, or another doubt; inactive means no such curve, though single readings can be large; an effect the other way counts as inactive or inconclusive; further: nearly all actives have a fitted effect of over 55% in size
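Human tau K18 P301L (15 uM unlabeled, 0.24 uM Alexa 594-labeled) in 100 mM sodium acetate pH 7 with 20 uM heparin, 6 hr at 37 C. ThT 30 uM added, 1 hr ambient; Alexa 594 FP and total fluorescence read at 555/632 nm.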
Tau FP inhib: inhibitors of human tau fibril formation | K18 P301L tau heparin fibrillization, Alexa594 FP, 6 h | Potency, µM (top dose mostly 57.7 µM), inactives show at the top dose activity, negative = inhibition, actives largely listed as inhibitors | hit rate 0.39% among 280,000 | AID 1468; active means well fitted curve in the direction sought with a large enough effect; inconclusive means small, poorly fitted or top-dose-only effect, or another doubt; inactive means no such curve, though single readings can be large; an effect the other way counts as inactive or inconclusive; further: nearly all actives have a fitted effect of over 55% in size
Target sequence (P10636 561-689 P618L limits assumed): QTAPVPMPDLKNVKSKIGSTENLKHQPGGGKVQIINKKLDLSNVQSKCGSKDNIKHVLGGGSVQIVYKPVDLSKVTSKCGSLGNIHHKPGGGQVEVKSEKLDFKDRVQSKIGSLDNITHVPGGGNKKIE
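Human tau K18 […] P301L fragment, 15 uM unlabeled plus 0.24 uM Alexa 594-labeled tau (final), with compound and 20 uM heparin in 100 mM sodium acetate pH 7; 6 hr at 37 C, then Alexa 594 FP read.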
KDM4E inh: blocks human JMJD2E demethylase activity | B2RXH2 | hit rate 1.6% among 230,000 | AID 2147 | JMJD2E catalytic domain, FDH-coupled NADH fluorescence (FDH is formaldehyde dehydrogenase) | Potency, µM (series often up to 57.1 µM), for the others: at the top dose activity change, negative = inhibition, usual class: inhibitors;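 further: 0% = wells with enzyme and -100% = buffer wells without enzyme; nearly all actives have a fitted effect of over 50% in size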
Target sequence (B2RXH2 1-337 limits assumed): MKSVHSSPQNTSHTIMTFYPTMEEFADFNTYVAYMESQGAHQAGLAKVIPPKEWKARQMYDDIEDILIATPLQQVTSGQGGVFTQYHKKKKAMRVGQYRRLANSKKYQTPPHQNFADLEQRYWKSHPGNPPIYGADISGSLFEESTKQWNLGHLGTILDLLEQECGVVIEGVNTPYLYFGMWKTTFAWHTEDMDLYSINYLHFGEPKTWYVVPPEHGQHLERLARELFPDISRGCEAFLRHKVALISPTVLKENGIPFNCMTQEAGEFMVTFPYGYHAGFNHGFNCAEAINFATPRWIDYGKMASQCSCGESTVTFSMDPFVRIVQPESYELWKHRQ
Tau fibril ThT: blocks human tau fibril formation measured by thioflavin T | P10636 | Potency, µM (top dose mostly 57.4 µM), inactives show top-dose activity, negative = inhibition, most hits filed as inhibitors | AID 1460 | hit rate 2.1% among 270,000 | recombinant tau K18 P301L (four-repeat tau fragment), heparin-induced fibrillization, ThT fluorescence; active means well fitted curve in the direction sought with a large enough effect; inconclusive means small, poorly fitted or top-dose-only effect, or another doubt; inactive means no such curve, though single readings can be large; an effect the other way counts as inactive or inconclusive; further: nearly all actives have a fitted effect of over 55% in size
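Heparin-induced (20 uM) aggregation of recombinant human K18 P301L tau, 15 uM unlabeled with 0.24 uM labeled, pH 7 acetate buffer, 6 hr at 37 C with compound. Fibrils quantified by 30 uM ThT fluorescence after 1 hr ambient incubation.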
ALDH1A1 inh: inhibitors of human aldehyde dehydrogenase 1A1. hit rate 7.3% among 220,000. Potency, µM (series often up to 75.3 µM), without a hit: top-dose activity, negative = inhibition, hits mostly inhibitors. Purified ALDH1A1, NADH fluorescence, propionaldehyde substrate;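 further: plate controls were no enzyme wells and a reference inhibitor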
* hit, by the source's call; ? = inconclusive; / = no result shown; [ ] = dose if it differs, or a comment. A selection: hits, their analogues and other compounds. The true share with any hit is near 9.9%. Unless noted, the call rests on the fitted dose curve; in most records, active means well fitted inhibition curve with a large enough effect (not every such curve was filed as active); inconclusive means small, poorly fitted or top-dose-only effect, or another doubt; inactive means no such curve, though single readings can be large or run the other way. Unless noted, on the % scale 0 is the no-effect control and ±100 the full control effect; potency means the concentration at half of the fitted maximal effect.

SMILES	HPGD block	Tau fluor counter	Tau FP inhib	KDM4E inh	Tau fibril ThT	ALDH1A1 inh
c1ccc(CNc2nnnn2-c2ccccc2)cc1	-16%	-11%	-12%	11%	-2%	40µM*
Cc1cc(NS(=O)(=O)N(C)C)ccc1C(C)C	16µM*	-5%	1%	-1%	-8%	?
CCCCN1CC2=C(C1=O)C(c1ccc(O)cc1)NC(=O)N2C (stereo not given)	/	-3%	-6%	1%	-7%	15%
C=CCn1c(SCC(=O)NCc2ccc3c(c2)OCO3)nnc1-c1cccnc1	/	-5%	8%	1%	-6%	4%
COCC(=O)NC1CCN(CC(=O)Nc2ccccc2[N+](=O)[O-])CC1	/	-4%	1%	-2%	0%	-13%
COc1cc2c3c(c1)C(C)=CC(C)(C)N3C(=O)C2=O	/	?	-7%	-21%	?	3.5µM*
C=CCNC(=O)c1c2c(nc3ccccc13)-c1ccccc1CC2	?	-2%	-4%	?	-1%	?
Cc1ccc(CSCCNS(=O)(=O)c2ccccc2)cc1	-1%	-22%	-1%	-5%	-13%	?
COc1ccc(C(=O)CSc2[nH]c(=O)cc(C(F)(F)F)c2C#N)cc1	/	-22%	-5%	-11%	?	18µM*
CCC(C)c1ccc(O)c(N)c1 (stereo not given)	?	-9%	-2%	-17%	-15%	25µM*
O=C(CN1C(=O)COc2ccccc21)N(CCCN1CCOCC1)CC1CC=CCC1 (stereo not given)	-6%	10%	-1%	-15%	5%	?
O=C(Nc1cccc(C(F)(F)F)c1)C1CCCN(S(=O)(=O)c2cccc3nonc23)C1 (stereo not given)	/	-6%	-3%	/	8%	/
COc1cc(/C=C/c2ccc3cccc(OC)c3n2)c(O)c([N+](=O)[O-])c1	/	?	-12%	-7%	1µM*	10%
O=C(Nc1ccccc1C(=O)N/N=C/c1ccc(F)cc1)c1ccccc1Br	-18%	?	?	1%	-5%	?
CC1CCN(c2nc3ccccc3nc2C(F)(F)F)CC1	/	-5%	-6%	/	3%	/
Nc1cc(N2CCCC2)ccc1[N+](=O)[O-]	/	-14%[2.34 µM]	-7%[2.34 µM]	12%	-9%	-2%
Cc1ccc(N2C(=O)C3C(C2=O)C(C(=O)c2ccc(Cl)cc2)N2CCCC32)cc1 (stereo not given)	-23%	-12%	0%	?	?	?
Cc1cc(C=NCCCO)c(C)n1-c1cc(Cl)ccc1Cl	/	-11%	-4%	-2%	-10%	3.5µM*
COc1ccc(S(=O)(=O)C(C#N)c2nc3ccccc3nc2N2CCC(C)CC2)cc1 (stereo not given)	-16%	-8%	5%	?	?	18µM*
CC(C)Sc1nnc(NC(=O)c2ccco2)s1	/	-6%	-2%	-2%	-10%	14µM*
O=C(NCc1ccco1)c1cc2c(s1)CSC2	?	-18%	?	?	28µM*	?
Cc1c(Cl)cccc1-n1nnnc1-c1cccs1	-6%	-9%	-2%	2%	-10%	11µM*
Cc1cccc(Oc2ccccc2NC(=O)c2cnccn2)c1	-17%	-14%	-2%	-3%	-8%	11µM*
COc1cccc(NC(=O)CSc2nc3ccc(NC(=O)c4cccs4)cc3s2)c1	/	7.1µM*[quencher]	7.9µM*	/	0%	/
CC(=O)OC1CC[C@@]2(C)C(CCC3C2CC(=O)[C@@]2(C)C3CC3CC(C)=CC(=O)C32)C1 (stereo not given in full)	/	13%	10%	3%	/	/
COc1ccc(N2CCSC2C(=O)NN)cc1 (stereo not given)	-15%	-9%	-3%	1%	-8%	3.2µM*
Cc1cccc(N(C(=O)Nc2ccc(Cl)cc2)C2=NCC(C)S2)n1 (stereo not given)	/	-7%	-4%	6%	3%	6%
COc1ccc2c(c1)c1c(c(=O)n(CCc3ccccc3)c(=O)n1Cc1ccccc1)n2C	/	-5%	-1%	/	3%	/
COc1ccc(/C=C/C(=O)NCCc2ccc(S(N)(=O)=O)cc2)cc1	-7%	-20%	?	-2%	?	10µM*
O=C(Cc1cccs1)NCc1cccs1	16µM*	-1%	-6%	5%	-1%	?
